Compound activity as filed in PubChem BioAssay.
This is one part of a sample in which hits are shown more often than they occur.
FBPA Giardia inh = Giardia lamblia aldolase inhibition; purified Giardia FBPA; Potency, µM (titrated, usually from 59.6 µM), for the others: top-dose activity, negative = inhibition, most hits filed as inhibitors; 290,000 tested, 0.71% active; note: potency is the fitted concentration of half-maximal effect; % is set by controls: 0 for no effect and ±100 for the full control effect; nearly all actives have a fitted effect of over 55% in size
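40 nM FBPA preincubated 10 min at RT with compound (up to 57.5 uM final), then substrate plus GAPDH/TPI/NAD/arsenate coupling and diaphorase/resazurin added. Fluorescence read after 20 min at RT, 525/598 nm.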
Sm TGR block = blocks Schistosoma mansoni thioredoxin glutathione reductase. 360,000 tested, 3% active. Potency, µM (highest dose often 114 µM), inactives show at the highest dose activity change, negative = inhibition, actives largely listed as inhibitors. purified TGR, DTNB reduction, TNB absorbance 405 nm. Q962Y6; note: potency is the fitted concentration of half-maximal effect; % is set by controls: 0 for no effect and ±100 for the full control effect; nearly all actives have a fitted effect of over 60% in size
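First, TGR (20 nM dispensed) and NADPH were mixed with compound. Second, a 15 min room-temperature incubation followed. Third, further NADPH and then DTNB were added to start the reaction. Finally, TNB absorbance was monitored kinetically.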
Shiga toxin inh = Shiga toxin inhibition | inhibition, % at 38.7 µM | 290,000 tested, 9.2% active | Vero cells, Shiga toxin protein synthesis inhibition reporter; in the data active = inhibition mostly above about 28%, no sharp cut-off; inactive = mostly below about 43%; note: 0% is about no effect
Tb PYK inh = T. brucei pyruvate kinase inhibition | TbPYK enzyme, Kinase-Glo Plus ATP luminescence, 45 min | Potency, µM (top dose mostly 76.8 µM), without a hit: at the top dose activity, negative = inhibition, most hits filed as inhibitors | Q57TT1 | 410,000 tested, 0.12% active; note: potency is the fitted concentration of half-maximal effect; % is set by controls: 0 for no effect and ±100 for the full control effect; nearly all actives have a fitted effect of over 50% in size
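Quantitative HTS: titrated library compounds versus trypanosomal pyruvate kinase in TEA buffer (pH 7.2) containing KCl, MgCl2, BSA and Tween-20. Reactions were initiated with ADP, 130 uM final. Kinase-Glo Plus luminescence was read after 45 min at RT.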
Cycloheximide cs = counter-screen hit for Shiga toxin inhibitors, cycloheximide. cell reporter, cycloheximide protein synthesis inhibition counterscreen. max response, %. 300,000 tested, 12% active. AID 2314; in the data active = max response mostly above about 13%, no sharp cut-off; inactive = mostly below about 14%; note: read at 38.3 µM for the half of the compounds with a filed dose; 0% is about no effect
LmPK inhibitor = blocks Leishmania mexicana pyruvate kinase activity; Q27686; Potency, µM (titrated, usually from 57.5 µM), without a hit: top-dose activity change, negative = inhibition, hits mostly inhibitors; 290,000 tested, 0.37% active; purified LmPK, Kinase-Glo ATP luminescence, 1 h; AID 1721; note: potency is the fitted concentration of half-maximal effect; % is set by controls: 0 for no effect and ±100 for the full control effect
Target sequence (Q27686 whole entry, looked up): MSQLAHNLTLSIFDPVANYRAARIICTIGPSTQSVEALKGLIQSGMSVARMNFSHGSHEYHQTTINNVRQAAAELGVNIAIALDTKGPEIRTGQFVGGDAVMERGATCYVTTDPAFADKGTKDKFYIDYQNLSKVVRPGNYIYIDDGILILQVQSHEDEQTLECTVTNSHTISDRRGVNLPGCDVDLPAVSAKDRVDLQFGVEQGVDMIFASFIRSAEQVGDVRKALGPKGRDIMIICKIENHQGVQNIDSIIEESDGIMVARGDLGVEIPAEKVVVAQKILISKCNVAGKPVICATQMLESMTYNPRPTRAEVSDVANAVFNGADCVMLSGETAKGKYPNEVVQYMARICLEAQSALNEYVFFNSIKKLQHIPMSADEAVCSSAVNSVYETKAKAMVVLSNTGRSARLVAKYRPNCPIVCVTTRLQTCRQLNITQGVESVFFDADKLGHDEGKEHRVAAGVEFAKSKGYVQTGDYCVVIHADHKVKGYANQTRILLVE
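qHTS format; LmPK 0.1 nM; substrates PEP 0.5 mM and ADP 0.1 mM. One-hour room-temperature incubation, then coupled luciferase luminescence; 0.5 nM enzyme wells mark activation.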
* marks the source's active call; other numbers are inactive results; ? = inconclusive; . = no result shown; + = active, no number; [ ] = dose if it differs, or a comment. Unless noted, calls come from the whole dose curve; as a rule, active = well fitted curve in the direction sought with a large enough effect; inconclusive = small, poorly fitted or top-dose-only effect, or another doubt; inactive = no such curve, though single readings can be large; an effect the other way counts as inactive or inconclusive.

SMILES	FBPA Giardia inh	Sm TGR block	Shiga toxin inh	Tb PYK inh	Cycloheximide cs	LmPK inhibitor
COc1ccc(Nc2nccc(NCCO)n2)cc1	0%	.	72*	.	41*	.
CCCN1C(=O)c2ccc(C(=O)Nc3cc(C)ccc3O)cc2C1=O	6%	?	139*	-25%	56*	-6%
O=C(CCCCl)Nc1c2c(nn1-c1ccccc1)CSC2	-8%	-1%	8	-13%	-1	0%
O=C(Nc1ccc2ccccc2c1)c1ccc(Cl)cc1	9%	6%	68*	-2%	41*	-7%
Cc1nc2ccn(Cc3cccs3)c(=O)c2cc1C(=O)NCc1ccc(Br)cc1	.	0%	.	-7%	.	.
CC(=O)c1c(C)[nH]c(C(=O)NCCc2ccccc2)c1C	9%	-3%	104*	3%	36*	2%
O=C1/C(=C/c2cccnc2)Sc2ccccc21	-3%	6%	-2	6%	13	?
CN(C)CCCNc1ncnc2c1cnn2-c1ccccc1	-6%	5%	72*	-8%	49*	-1%
O=C(Nc1ccc2c(c1)OCO2)c1cc(-c2ccccc2Cl)on1	-8%	-7%	89*	-13%	24*	-3%
O=C(c1ccco1)N1CCN(c2nc(C3CC3)nc3sc4c(c23)CCCC4)CC1	6%	40µM*	66	0%	-4	2%
COc1ccc(C(=O)Nc2cccc(/C=C/c3nc4ccccc4c(=O)[nH]3)c2)cc1	-7%	10%	107*	-2%	20*	-2%
c1coc(-c2nc3n(n2)C2(CCCCC2)[C@@H]2CCCC[C@@H]2N3)c1	.	?	.	4%	.	.
CC(=O)c1ccc(OCCCC(=O)Nc2ccc3c(c2)OCCO3)cc1	.	-1%	.	4%	.	.
N=C1S/C(=C\c2ccco2)C(=O)N1c1nccs1	-18%	22µM*	59*	-6%	34*	-4%
CC1S/C(=N/N=C/c2cccs2)NC1=O (stereo not drawn)	-7%	6%	20*	2%	16*	3%
O=C(c1ccccc1)C1CCN(C(=O)Nc2ccccc2)CC1	6%	-9%	6	2%	16*	0%
CC(=O)NC(=S)Nc1sc2c(c1C(N)=O)CCC(C)C2 (stereo not drawn)	-13%	2%	53*	-11%	54*	2%
COc1cccc(Cn2c(=O)cnc3cnc(Oc4ccccc4)nc32)c1	-23%	.	.	.	.	.
Cc1cc(NC(=O)c2ccc(C#N)cc2)on1	-1%	10%	20	1%	11*	2%
O=C(CCN1C(=O)c2ccccc2S1(=O)=O)Nc1cccc2ccccc12	4%	7%	-3	-7%	-4	2%
Cc1noc(C)c1COc1cccc(C(=O)Nc2ccc(Br)cc2F)c1	.	.	.	3%	.	.
Cc1ccc(-c2ccc(CCC(=O)O)n2NC(=O)c2ccco2)cc1	-1%	?	17	-7%	4	-4%
NC(=O)C1CCN(C(=O)C2CCC(=O)N(C3CCCCCC3)C2)CC1 (stereo not drawn)	.	-15%	16	-2%	-2	-3%
COCCc1nn2c(=O)cc(COC(=O)c3ccc(Br)cc3)nc2s1	.	89µM*	.	3%	.	.
Cc1nnc(N2CCC(C(=O)N3CCCCC3)CC2)c2nn(-c3ccccc3)c(C)c12	.	-4%	.	2%	.	.
SMILES	FBPA Giardia inh	Sm TGR block	Shiga toxin inh	Tb PYK inh	Cycloheximide cs	LmPK inhibitor
O=C(CCc1ccc(S(=O)(=O)N2CCOCC2)cc1)OCc1nc2ccccc2s1	1%	0%	109*	1%	73*	2%
CS(=O)(=O)c1ccc2nc(NC(=O)c3ccco3)sc2c1	8%	-4%	40*	-11%	36*	?
COc1cc(/C=N\Nc2ccc([N+](=O)[O-])cc2)ccc1OCC(=O)Nc1ccc(C)c(C)c1	0%	-12%	57	-7%	9	-2%
O=C(NCc1ccccc1)C1(CC2CC(c3ccccc3)=NO2)CCNCC1 (stereo not drawn)	.	50µM*	.	-9%	.	.
Oc1cccc2c(NC(=S)Nc3ccc(OC(F)F)cc3)cccc12	?	-11%	88*	-5%	74*	4%
O=C(NC(C(=O)c1ccccc1)n1c(=O)cc[nH]c1=S)c1ccccc1 (stereo not drawn)	?	?	+	-3%	16*	5%
COc1cc(/C=N\Nc2nc(-c3ccc(C)cc3)c(NC(C)=O)s2)ccc1O	-26%	-19%	51	-6%	19*	11%
COc1cc2ccccc2cc1C(=O)Nc1cccnc1	0%	-2%	76*	-1%	33*	1%
CCOc1ccc(CCNC(=O)c2cc3c(-c4ccccc4F)nn(C)c3s2)cc1OCC	.	-1%	.	2%	.	.
NC(=O)C1CCN(Cc2ccc(OCc3ccccc3)cc2)CC1	?	-6%	54*	-3%	25*	3%
COc1ccc(-c2csc(NC(=O)c3cccs3)c2C(=O)O)cc1OC	-29%	11%	28*	-7%	28	-18%
O=C(Cn1ccc2cc(S(=O)(=O)N3CCCCC3)ccc21)NCCc1ccccc1Cl	.	10%	.	2%	.	.
CC(=O)Nc1cccc(-c2nc3ccccc3s2)c1	-6%	.	98*	-3%	36*	-9%
O=C(COc1ccccc1)N1CCN(S(=O)(=O)c2cccs2)CC1	5%	-7%	-2	-6%	3	-4%
CCN1C(=O)c2ccc(C(=O)Nc3nccs3)cc2C1=O	-6%	0%	31*	2%	12*	-2%
CCOC(=O)[C@@H](N)CS	.	.	.	5%	.	.
O=C(N/N=C/c1ccccn1)c1ccc([N+](=O)[O-])cc1	?	1%	100*	1%	36*	-2%
CCOc1ccc(S(=O)(=O)Nc2nc3ccccc3nc2Nc2ccc(N3CCOCC3)cc2)cc1	-2%	0%	4	7%	13*	3%
O=c1c2cnn(-c3ccc(Cl)cc3)c2ncn1Cc1ccc(Cl)cc1Cl	.	-3%	.	-2%	.	.
N#Cc1ccc2c(c1)C[C@]1(c3ccsc3)Oc3c(c(=O)oc4ccccc34)C2O1	-1%[12.9 µM]	7.1µM*	+	.	24*	-3%[11.5 µM]
COc1ccc(OCc2cc(C(=O)N3CCC(OC)CC3)no2)c2ccccc12	.	-28%	126*	3%	41*	-3%
CCc1ccccc1NC(=O)c1ccc2c(c1)CCCN2S(C)(=O)=O	.	-1%	.	-2%	.	.
COc1ccc2cc3cc(C(=O)N4CCCCC4C)oc3nc2c1 (stereo not drawn)	.	0%	64*	4%	34*	-1%
Oc1ccccc1-c1nnc2n1CCCCC2	1%	8%	-11	0%	-3	1%
